The values below come from PubChem BioAssay.

The target in test [1] is Tumor necrosis factor receptor superfamily member 10B (Homo sapiens) (UniProt O14763). In words: caspase-8 TRAIL sensitization, hit retest, confirmation, cell-based, NB7+caspase-8, with/without TRAIL, luminescence panel (AID 651596). The conditions noted are these: NB7 neuroblastoma + caspase-8, TRAIL sensitization, luminescence viability, with TRAIL, mean of runs, at 10 µM, stronger effect = higher value.

Experiment in test [2]: as above
The conditions noted are these: NB7 neuroblastoma + caspase-8, without TRAIL, luminescence viability, without TRAIL, mean of runs, at 10 µM.

Tumor necrosis factor receptor superfamily member 10B (Homo sapiens), sequence (O14763 whole entry, looked up): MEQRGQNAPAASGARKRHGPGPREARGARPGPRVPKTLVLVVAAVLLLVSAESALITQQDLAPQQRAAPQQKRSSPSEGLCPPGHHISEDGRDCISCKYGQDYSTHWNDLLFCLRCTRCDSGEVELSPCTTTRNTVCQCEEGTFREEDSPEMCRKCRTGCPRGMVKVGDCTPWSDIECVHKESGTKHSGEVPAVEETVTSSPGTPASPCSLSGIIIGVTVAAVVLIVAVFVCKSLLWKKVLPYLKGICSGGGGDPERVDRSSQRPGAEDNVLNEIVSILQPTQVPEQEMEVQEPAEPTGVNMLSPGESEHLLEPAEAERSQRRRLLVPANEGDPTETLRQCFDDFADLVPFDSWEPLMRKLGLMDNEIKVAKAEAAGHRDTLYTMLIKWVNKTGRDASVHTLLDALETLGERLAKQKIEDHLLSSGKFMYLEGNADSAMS

Turning to `O=C(Nc1nc2ccccc2[nH]1)c1cc2ccccc2o1`, the activity in test [1] is 87.2%; in test [2], 87%.
On to `Nc1cnnc(N/N=C\c2ccccc2)c1Cl`, for which the activity worked out at 22.9% in test [1] and 19.8% in test [2].
Take `C(=N\Nc1nncc2ccccc12)/c1ccccc1`: the values for the activity in test [1] and in test [2] were 88.2% and 87.7%, respectively.
Taken in the same sequence, the figures for `O=C(CSc1nnc(-c2ccccc2Cl)o1)Nc1ccccn1` were 68.8% and 74%.
The matching figures for `O=[N+]([O-])c1c(Nc2cccc(O)c2)cc(Cl)c2nonc12`: 97% and 99.5%.
As for `O=C(Nc1ccccc1)c1nc[nH]c1C(=O)Nc1ccccc1F`, the activity in test [1] was determined as 62%; in test [2] it was 62.5%.
For the compound `COc1ccc(C2NN=C(c3ccc(C)cc3)S2)cc1OC` (configuration not stated), the figures for the activity in test [1] and in test [2] were 60% and 55%, respectively.
On to `COc1cccc2c1C(CO)N1C(C#N)C3CC(C(=O)O)C(C1C2)N3C` (configuration not stated), for which the activity in test [1] turned out to be 59.9%; in test [2], 83.8%.
In the case of `CCCCCc1c(-c2ccc(OC)c(OC)c2)ncn1CCc1ccccc1OC`, the activity in test [1] amounted to 22.7%; in test [2], 30.2%.
As to `CCOc1ccc(C(=O)Nc2cc(C)c3c(=O)oc4ccccc4c3n2)cc1`, the activity in test [1] stood at 61.2%; in test [2], 62.1%.
On to `CN1CCN(C(=O)C2=NOC3(C2)C(=O)Nc2ccccc23)CC1` (configuration not stated), for which the activity in test [1] was -0.15%; in test [2] it was 70.2%.
As for `Cc1cccnc1NC(=O)c1sc2ccccc2c1Cl`, the figures for the activity in test [1] and in test [2] were 33.3% and 23.5%, respectively.
As for `CC(C)CC(=O)Nc1nc2c(c(=O)[nH]1)CCCC2`, the activity in test [1] was found to be 69.3%; in test [2], 66.5%.
For the compound `O=C(CSc1nnc(NC(=O)c2ccc(F)cc2)s1)NCc1ccco1`, the activity is 64.4% in test [1] and 62.4% in test [2].
In the case of `O=C(Nc1ccc(N2CCN(Cc3ccccc3F)CC2)cc1)c1ccc([N+](=O)[O-])o1`, the activity in test [1] was 99%; in test [2], 98.8%.
For `Oc1cccc(/C=N/Nc2cccc3cccnc23)c1`, the figures for the activity in test [1] and in test [2] were 48.6% and 34.2%, respectively.
`Cc1ccc(CNc2nc3ccccc3n2C)cc1`: the values for the activity in test [1] and in test [2] were 59.8% and 53.8%, respectively.
As to `Cc1cc(C)cc(C(=O)Nc2nc3ccccc3[nH]2)c1`, the activity in test [1] amounted to 78.7%; in test [2], 72.5%.
Take `N#Cc1ccc(C(=O)Nc2nc(-c3cccs3)c(C(=O)C(F)(F)F)s2)cc1`: the activity in test [1] is 36.9%; in test [2] it was 37%.
The matching figures for `Oc1cccc2ccc(Nc3ccccn3)nc12`: 88.8% and 95.5%.
As for `O=C(Nc1ccc(N2CCCC2)c(Cl)c1)c1ccco1`, the values for the activity in test [1] and in test [2] were 43.3% and 27%, respectively.
The matching figures for `Clc1ccc(-n2cnc3c(Cl)ncnc32)cc1Cl`: 71.7% and 79%.
The matching figures for `COc1ccccc1C(=O)NNC(=O)c1cccc(O)c1`: 44.2% and 48.4%.
Turning to `CC1(C)CC(=O)C=C(c2ccc(-c3ccc4[nH]ccc4c3)cc2)C1=O`, the activity was 67.8% in test [1] and 64.4% in test [2].
With `CCc1ccc(C(=O)Cn2ccsc2=N)cc1`, the activity was 66.5% in test [1] and 66.6% in test [2].
Turning to `O=C(C[C@H]1C/C=C\C[C@@H](NC(=O)OCC2c3ccccc3-c3ccccc32)C(=O)O[C@@H](c2ccccc2)CNC1=O)N[C@H](CO)Cc1ccccc1`, the activity worked out at 64.2% in test [1] and 43.2% in test [2].
On to `Cc1ccc2[nH]c(-c3ccccc3)cc(=O)c2c1`, for which the activity in test [1] came out at 64.8%; in test [2], 63%.
Consider `O=C(CCl)Nc1ccc(Oc2cnc3ccccc3n2)cc1`, for which the activity is 97.6% in test [1] and 98.5% in test [2].
Turning to `C[n+]1c(-c2ccccc2)cc2c(=Cc3ccccc3)c3ccccc3n21`, the activity in test [1] is 73.1%; in test [2], 75.4%.
Regarding `COc1cc2nc(N3CCN(c4cc(C)ccc4C)CC3)nc(N)c2cc1OC`, the activity is 56.7% in test [1] and 88.7% in test [2].
For `O=C(Nc1cccc(Oc2ccc(C(=O)O)c(C(=O)O)c2)c1)c1ccc(-c2ccccc2)cc1`, the activity in test [1] is 60.4%; in test [2], 56%.
Taken in the same sequence, the figures for `CCOc1ccc(C(=O)Nc2cc(C)ccn2)cc1` were 95.2% and 96.3%.
Regarding `Cc1ccc(-c2nc(N/N=C/c3cccc([N+](=O)[O-])c3)c3ccccc3n2)cc1`, the values for the activity in test [1] and in test [2] were 70.8% and 63.5%, respectively.
Regarding `O=C1c2ccccc2NC(c2ccc3c(c2)OCCO3)N1c1ccc2c(c1)OCCO2` (configuration not stated), the activity in test [1] turned out to be 44.2%; in test [2] it was 51.8%.
Regarding `CN=c1scc(-c2ccccc2F)n1/N=C(\C)c1cccnc1`, the activity in test [1] was 54.9%; in test [2] it was 51.2%.
As for `O=C(N/N=C/c1cc(Br)cs1)c1ccc2c(c1)OCCO2`, the activity came to 78.8% in test [1] and 77.9% in test [2].
With `CC(C)(C)c1ccc(C(=O)Nc2cnccn2)cc1`, the activity amounted to 78.5% in test [1] and 82.2% in test [2].
On to `Cc1cc(C)cc(C(=O)O/N=C(\N)c2ccc(Br)cc2)c1`, for which the activity in test [1] and in test [2] was 89.5% throughout.
Take `Nc1ncnc2c(C3OC(CO)C(O)C3O)c[nH]c12` (configuration not stated): the values for the activity in test [1] and in test [2] were 95.2% and 98.7%, respectively.
`Cc1cc(C)c2c(=N)c3ccccc3n(CCCCCCCCn3c4ccccc4c(=N)c4c(C)cc(C)nc43)c2n1`: the activity in test [1] is 78.3%; in test [2], 98.7%.
Turning to `Cc1cc(N/N=C/c2ccccc2Cl)nc(NCc2ccccc2)n1`, the figures for the activity in test [1] and in test [2] were 37.5% and 34.1%, respectively.
In the case of `COC(=O)c1ccc(-c2nc3ccccc3[nH]2)cc1`, the activity in test [1] worked out at 80.7%; in test [2], 84.4%.
`Cc1ccc(-c2nc3cc(N)ccc3o2)c(C)c1`: the figures for the activity in test [1] and in test [2] were 61% and 49.5%, respectively.
For the compound `CCOc1ccc(N/C=C/C(=O)c2ccccc2)c([N+](=O)[O-])c1`, the activity in test [1] worked out at 92.7%; in test [2], 89.7%.
Take `O=C(Nc1ccc(NC(=O)C2CC2)cn1)c1ccccc1`: the activity turned out to be 51.1% in test [1] and 57% in test [2].
As to `CN(C)CCNC(=O)c1cccc(-c2cc(NC=O)c3ncc(-c4cccc(C(F)(F)F)c4)n3c2)c1`, the activity was found to be 99.4% in test [1] and 99.5% in test [2].
`CCN1CCN(c2ccc(S(=O)(=O)N3CCCCC3)cc2NC(=O)c2ccc([N+](=O)[O-])o2)CC1`: the values for the activity in test [1] and in test [2] were 59.8% and 61.9%, respectively.
Regarding `O=C(Nc1ccccn1)c1ccc2c(=O)n3c(nc2c1)CCCCC3`, the activity turned out to be 50.4% in test [1] and 62.5% in test [2].
The matching figures for `CC(C)(C)OC(=O)NCCCC[C@H](NC(=O)c1nc[nH]c1C(=O)NC(c1ccccc1)c1ccccc1)C(=O)OC(C)(C)C`: 67% and 23.8%.
With `Cc1ccc(C(=O)Nc2ncc(C)s2)s1`, the activity in test [1] was determined as 80.2%; in test [2], 79%.
As for `O=C(CSc1nc2ccccc2c(=O)[nH]1)Nc1ccc([N+](=O)[O-])cc1`, the activity in test [1] worked out at 35.1%; in test [2], 31.3%.
For the compound `CSc1ccc(/C=N/NC(=O)c2cccc(O)c2)cc1`, the activity in test [1] amounted to 78.8%; in test [2], 71%.
Take `CCc1nnc(NC(=O)CSc2nc3c(cc2C#N)CCCC3)s1`: the activity in test [1] turned out to be 62.8%; in test [2] it was 72.3%.
`O=C(Nc1nc2c(F)cc(F)cc2s1)c1ccccn1`: the activity in test [1] turned out to be 61.9%; in test [2], 64.5%.
As to `O=C(Nc1nc(-c2nc3ccccc3s2)cs1)C1CC1`, the activity turned out to be 59% in test [1] and 69.9% in test [2].
In the case of `CCOc1ccc2nc(NC(=O)CN3CCC(n4nnc5cc(C(F)(F)F)ccc54)CC3)sc2c1`, the activity came to 69% in test [1] and 66.9% in test [2].
